Measurements reported in PubChem BioAssay (EPA / NIEHS).
Results filed as inconclusive are left out. Activity calls are given as the source filed them. Rule for the calls, unless noted: active = hit-call score of the fitted dose curve at least 0.9, where 1 is the maximum; inconclusive = response in the unintended direction; inactive = score below 0.9. Where a SMILES comes first, the peptide text is derived from it. Bridges are numbered along the chain shown (N, C = ends). [ ]: non-standard residue; d: D form. hArg = N=C(N)NCCCC[C@H](N)C(=O)O; Mpa = O=C(O)CCS

Columns and labels:
[1] = TOX21_p53_BLA_p3_viability: Viability Assessment in the Tox21 HCT-116 p53 Agonism Beta-lactamase Assay, Phase 3 (AID 2283593);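 note: cells exposed to compound for 16 h before reading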
Outline: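 Cellular ATP was quantified by CellTiter-Glo luminescence, read after 30 min at room temperature. Beforehand, HCT116 cells (4000/well) received compound 5 h post-seeding, 217-fold diluted from DMSO, then incubated 16 h at 37C.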

[2] = target: Cellular tumor antigen p53 (Homo sapiens) (UniProt P04637); assay: TOX21_p53_BLA_p5_ratio: Tox21 HCT-116 p53 Agonism Beta-lactamase Assay, Ratio, Phase 5 (AID 2283599)
Outline: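 Beta-lactamase reporter ratio (blue 460 nm over green 530 nm, 405 nm excitation) after 2 h CCF4-AM loading, in HCT-116 cells exposed 16 h at 37 C to compounds pinned at 217-fold dilution. Increases relative to DMSO baseline scored.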

[3] = CCTE_Harrill_HTTr_Viability_MCF7: CCTE's 6-hour Cell Viability Assessment for the High-Throughput Transcriptomics (HTTr) Platform, in MCF-7 cells cultured in DMEM + 10% fetal bovine serum, Harrill Lab (AID 2284010; active = hit-call score of the fitted dose curve at least 0.9, where 1 is the maximum; inactive = score below 0.9)
Outline: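 PI exclusion, high-content imaging; 8-pt dilution series, 6 h exposure; bidirectional fit vs DMSO (neg. ctrl/baseline); gain of signal = loss of membrane integrity.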

[4] = CCTE_Harrill_HTTr_Apoptosis_MCF7: CCTE's 6-hour Apoptosis Assessment for the High-Throughput Transcriptomics (HTTr) Platform, in MCF-7 cells cultured in DMEM + 10% fetal bovine serum, Harrill Lab (AID 2284011; active = hit-call score of the fitted dose curve at least 0.9, where 1 is the maximum; inactive = score below 0.9)
Outline: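 High-content imaging of CellEvent Caspase 3/7 Green signal follows a six-hour exposure, with eight concentrations per chemical. MCF-7 cells grown in DMEM plus 10% fetal bovine serum; activity fitted in both directions against DMSO.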

[5] = CCTE_Harrill_HTTr_CellCount_MCF7: CCTE's Cell Proliferation Assessment for the High-Throughput Transcriptomics (HTTr) Platform, Harrill Lab (AID 2284012);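 note: count of Hoechst-stained nuclei per well by high-content imaging in MCF-7 cells; cells exposed to compound for six hours; intended direction is loss of nuclei count meaning fewer cells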
Outline: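 Readout: Hoechst nuclear count by high-content imaging. MCF-7, 8-point dilution series, 6 h exposure. Bidirectional fit vs DMSO baseline.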

[6] = target: Cellular tumor antigen p53 (Homo sapiens) (UniProt P04637); assay: TOX21_p53_BLA_p3_ratio: Tox21 HCT-116 p53 Agonism Beta-lactamase Assay, Ratio, Phase 3 (AID 2283596)
Outline: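 Cells were seeded at 4000/well, rested 5 h at 37C, then dosed with DMSO compound solutions (217-fold dilution) for 16 h. CCF4-AM substrate was loaded for 2 h at room temperature, and the 460/530 nm emission ratio was fitted for gain of signal versus DMSO.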

[7] = TOX21_p53_BLA_p4_viability: Viability Assessment in the Tox21 HCT-116 p53 Agonism Beta-lactamase Assay, Phase 4 (AID 2283597);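 note: hits lower the luminescence signal meaning cytotoxicity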
Outline: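 Cytotoxicity as reduced cellular ATP (CellTiter-Glo luminescence, 30 min room temperature), measured in the same wells following the CCF4 FRET p53 reading. Human HCT-116 cells received compounds in DMSO (217-fold dilution) for 16 h.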

[8] = TOX21_p53_BLA_p5_viability: Viability Assessment in the Tox21 HCT-116 p53 Agonism Beta-lactamase Assay, Phase 5 (AID 2283600)
Outline: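 Viability came from CellTiter-Glo ATP luminescence, read after 30 min at room temperature. Before this, HCT-116 p53-bla cells (4000/well) had 16 hours of compound exposure at 37C, with DMSO stocks diluted 217-fold on transfer.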

[9] = target: Cellular tumor antigen p53 (Homo sapiens) (UniProt P04637); assay: TOX21_p53_BLA_p4_ratio: Tox21 HCT-116 p53 Agonism Beta-lactamase Assay, Ratio, Phase 4 (AID 2283601)
Outline: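 Signal is the blue/green (460nm/530nm) ratio of cleaved versus uncleaved CCF4-AM substrate, read after 2 h substrate loading. Cells were HCT116 carrying the p53-responsive beta-lactamase reporter, dosed 16 h at 37C, 5% CO2; CellTiter-Glo measured in parallel.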

PGR (gene 5241) [10] = target: PGR (gene 5241) (UniProt P06401); assay: TOX21_PR_BLA_Followup_Agonist_ratio: Tox21 HEK293 Progesterone Receptor (PR) Agonism Beta-lactamase Follow-Up Assay, Ratio (AID 2283933)
Outline: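 Read-out: ratio of cleaved (ch2) to uncleaved (ch1) beta-lactamase substrate fluorescence, gain-of-signal relative to DMSO baseline. Cells: PR-UAS-bla HEK293T, 2% charcoal-stripped FBS; compound exposure 16 hr, 37C; substrate 2 hr, RT.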

PGR (gene 5241) [11] = target: PGR (gene 5241) (UniProt P06401); assay: TOX21_PR_BLA_Followup_Antagonist_ratio: Tox21 HEK293 Progesterone Receptor (PR) Antagonism Beta-lactamase Follow-Up Assay, Ratio (AID 2283934)
Outline: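 Read-out: blue/green beta-lactamase FRET ratio (cleaved ch2 over uncleaved ch1), fitted relative to DMSO baseline. Cells: PR-UAS-bla HEK293T, GAL4-UAS reporter, stimulated with 1 nM R5020 final; 16 hr compound exposure, 37C.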

[12] = TOX21_PR_BLA_Followup_Agonist_viability: Viability Assessment in the Tox21 HEK293 Progesterone Receptor (PR) Agonism Beta-lactamase Follow-Up Assay (AID 2283935);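 note: signal loss means lower viability so actives are cytotoxic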
Outline: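 Luminescent ATP quantitation (CellTiter-Glo, 30 min, room temperature) in the same wells as the beta-lactamase read, on PR-UAS-bla HEK293T cells exposed to compound for 16 hr at 37C in 2% charcoal-stripped serum.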

[13] = TOX21_PR_BLA_Followup_Antagonist_viability: Viability Assessment in the Tox21 HEK293 Progesterone Receptor (PR) Antagonism Beta-lactamase Follow-Up Assay (AID 2283936);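 note: cells exposed to compound with R5020 agonist for 16 h; hits lower the luminescence signal meaning cytotoxicity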
Outline: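 PR-UAS-bla HEK293T cells in medium with 2% charcoal-stripped FBS were treated with compounds plus R5020 for 16 hr at 37C. After the beta-lactamase read, CellTiter-Glo was added to the same wells and luminescence read after 30 min at room temperature.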

PGR (gene 5241) [14] = target: PGR (gene 5241) (UniProt P06401); assay: TOX21_PR_LUC_Followup_Agonist: Tox21 HEK293 Progesterone Receptor (PR) Agonism Luciferase Follow-Up Assay (AID 2283937; active = hit-call score of the fitted dose curve at least 0.9, where 1 is the maximum; inactive = score below 0.9)
Outline: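 Luminescence read-out (ONE-Glo, 30 min at room temperature) of PR-driven luciferase in HEK293-PR-A-luc cells after 16 h compound exposure at 37C; gain of signal fitted relative to DMSO baseline.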

PGR (gene 5241) [15] = target: PGR (gene 5241) (UniProt P06401); assay: TOX21_PR_LUC_Followup_Antagonist: Tox21 HEK293 Progesterone Receptor (PR) Antagonism Luciferase Follow-Up Assay (AID 2283938);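 note: curve fitted upward as signal gain over DMSO baseline despite antagonist label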
Outline: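 Luminescence from ONE-Glo was measured 30 min after reagent addition, following 16 h exposure of HEK293-PR-A-luc cells (3,000/well, plated 5 h earlier) to DMSO-dissolved compounds at 37C; DMSO served as baseline.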

[16] = TOX21_PR_LUC_Followup_Agonist_viability: Viability Assessment in the Tox21 HEK293 Progesterone Receptor (PR) Agonism Luciferase Follow-Up Assay (AID 2283941);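 note: loss of signal means cytotoxicity so actives lower viability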
Outline: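 Cytotoxicity counter-screen: ATP content by CellTiter-Glo luminescence, loss of signal = reduced viability. HEK293-PR-A-luc, 3,000 cells/well, compound exposure 16 h, 37C.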

Measured: outcome

Cellular tumor antigen p53 (Homo sapiens), sequence (P04637 whole entry, looked up): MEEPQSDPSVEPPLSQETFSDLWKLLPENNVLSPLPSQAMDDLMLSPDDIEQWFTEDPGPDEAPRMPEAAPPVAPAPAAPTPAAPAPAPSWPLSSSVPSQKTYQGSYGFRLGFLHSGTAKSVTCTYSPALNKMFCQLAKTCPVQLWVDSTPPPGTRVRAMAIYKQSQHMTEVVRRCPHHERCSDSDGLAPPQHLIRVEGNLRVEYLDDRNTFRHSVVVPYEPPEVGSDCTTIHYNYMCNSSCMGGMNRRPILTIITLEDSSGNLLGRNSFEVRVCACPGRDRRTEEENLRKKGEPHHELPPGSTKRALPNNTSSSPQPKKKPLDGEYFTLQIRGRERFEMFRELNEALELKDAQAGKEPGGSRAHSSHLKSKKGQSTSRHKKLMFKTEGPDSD
PGR (gene 5241), sequence (P06401 whole entry, looked up, the tested form may be a part): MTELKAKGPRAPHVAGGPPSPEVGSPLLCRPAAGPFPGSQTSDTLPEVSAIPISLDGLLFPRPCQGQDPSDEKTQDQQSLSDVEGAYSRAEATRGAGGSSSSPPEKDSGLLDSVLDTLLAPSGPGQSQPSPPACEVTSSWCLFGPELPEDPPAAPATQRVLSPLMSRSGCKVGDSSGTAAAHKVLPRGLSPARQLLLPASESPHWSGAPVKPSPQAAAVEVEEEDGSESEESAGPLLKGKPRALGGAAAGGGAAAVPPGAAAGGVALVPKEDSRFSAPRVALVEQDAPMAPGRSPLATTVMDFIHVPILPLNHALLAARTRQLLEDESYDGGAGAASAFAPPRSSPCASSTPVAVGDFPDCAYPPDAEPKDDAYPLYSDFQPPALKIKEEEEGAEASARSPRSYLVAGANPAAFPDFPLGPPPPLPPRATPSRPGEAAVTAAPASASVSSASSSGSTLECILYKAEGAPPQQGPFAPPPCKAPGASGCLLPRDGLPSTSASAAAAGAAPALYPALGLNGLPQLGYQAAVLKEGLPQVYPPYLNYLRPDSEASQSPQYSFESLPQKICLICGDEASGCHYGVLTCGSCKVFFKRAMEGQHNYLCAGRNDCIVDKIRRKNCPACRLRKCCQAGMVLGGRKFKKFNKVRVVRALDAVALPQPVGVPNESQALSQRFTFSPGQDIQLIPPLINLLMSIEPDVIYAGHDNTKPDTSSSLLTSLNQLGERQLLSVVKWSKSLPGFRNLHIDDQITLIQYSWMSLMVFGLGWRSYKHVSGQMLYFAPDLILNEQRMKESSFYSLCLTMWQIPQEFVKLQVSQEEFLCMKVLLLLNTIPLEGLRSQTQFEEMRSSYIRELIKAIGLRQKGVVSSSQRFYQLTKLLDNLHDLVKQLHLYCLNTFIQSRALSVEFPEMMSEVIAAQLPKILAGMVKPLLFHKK

COC(=O)[C@@H](N)Cc1ccc(O)c(O)c1
inactive: [1] | [2]

CCCCC(CC)COC(=O)CC#N (centres undefined)
inactive: [3] | [4] | [5]

C/C(=C\C(=O)OCCCCCCCCC(=O)O)C[C@@H]1OC[C@H](C[C@@H]2O[C@H]2[C@@H](C)[C@H](C)O)[C@@H](O)[C@H]1O
inactive: [6] | [7] | [2] | [8] | [9]

FC(F)(F)c1cccc(Cl)c1
inactive: [6] | [7] | [2] | [9]

Nc1ccc(C(=O)O)c(O)c1
inactive: [6] | [7] | [2] | [8] | [9]

NC(=O)[C@@H]1CSSCCC(=O)N[C@@H](CCCCN=C(N)N)C(=O)NCC(=O)N[C@@H](CC(=O)O)C(=O)N[C@H](Cc2c[nH]c3ccccc23)C(=O)N2CCC[C@H]2C(=O)N1 ([Mpa][hArg]GD[dW]PC-NH2; disulfide 1-7)
inactive: [6] | [2]

C=COCCCCO
inactive: [6] | [7] | [2] | [9]

Cc1cc(C)cc([N+](=O)[O-])c1
inactive: [6] | [7] | [8] | [9]

CC(=O)Oc1cc(C(C)C)c(OCCN(C)C)cc1C
inactive: [6] | [7] | [9]

CC#CCC(C)[C@H](O)/C=C/[C@@H]1[C@H]2C/C(=C/CCCC(=O)O)C[C@H]2C[C@H]1O (some centres undefined)
inactive: [6] | [7] | [9]

NS(=O)(=O)c1ccccc1Cl
inactive: [6] | [7] | [9]

CNC1(C)C2CCC(C2)C1(C)C (centres undefined)
inactive: [6] | [7] | [2] | [8] | [9]

CCCCCC/C=C/C(=O)OC
inactive: [6] | [2]

C[C@]12CC[C@@H]3c4ccc(OC(=O)c5ccccc5)cc4CC[C@H]3[C@@H]1CC[C@@H]2O
inactive: [6] | [2] | [8]

O=C(c1ccc(F)cc1)C1CCN(CCn2c(=S)[nH]c3ccccc3c2=O)CC1
inactive: [6] | [7] | [2] | [8] | [9]

O=[N+]([O-])c1cc(Cl)c(Cl)c(Cl)c1Cl
inactive: [6] | [7] | [9]

COc1ccc(/C=C/c2cc(OC)cc(=O)o2)cc1
inactive: [6] | [7] | [2] | [9]

CCNC(=O)C1CC(C)CCC1C(C)C (centres undefined)
inactive: [6] | [7] | [2] | [9]

Cc1ccccc1C(=O)O
inactive: [6] | [7] | [9]

N=C(N)c1ccc(C=Cc2ccc(C(=N)N)cc2O)cc1
inactive: [6] | [7] | [2] | [8]

CCCCOCCCC
inactive: [6] | [7] | [8] | [9]

O=C(c1ccc(O)cc1)c1ccc(O)cc1
inactive: [6] | [2]

Cn1nnnc1SCC1=C(C(=O)O)N2C(=O)[C@@H](NC(=O)[C@H](O)c3ccccc3)[C@H]2SC1
inactive: [6] | [7] | [2] | [8] | [9]

CC[C@H]1OC(=O)C[C@@H](O)[C@H](C)[C@@H](O[C@@H]2O[C@H](C)[C@@H](O)[C@H](N(C)C)[C@H]2O)[C@@H](CCN2C[C@H](C)C[C@H](C)C2)C[C@@H](C)C(=O)/C=C/C(C)=C/[C@@H]1CO[C@@H]1O[C@H](C)[C@@H](O)[C@@H](OC)[C@H]1OC
inactive: [6] | [2] | [8]

CN1CCN(C2=Nc3cc(F)ccc3Cc3ccccc32)CC1
inactive: [6] | [7] | PGR (gene 5241) [10] | PGR (gene 5241) [11] | [12] | [13] | PGR (gene 5241) [14] | PGR (gene 5241) [15] | [16]
